Screening data deposited in PubChem BioAssay by National Center for Advancing Translational Sciences (NCATS).
NS1 function inh = inhibitors of influenza NS1 protein function. Potency, µM (series often up to 46.1 µM), without a hit: top-dose activity, positive = more growth. 270,000 tested, 0.4% active; calls by dose curve; also: potency is read from the fitted curve at half-maximal effect; actives are rising curves; nearly all actives have a fitted effect of over 50% in size
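Compounds were scored for reversing the slow growth caused by influenza A NS1 in S. cerevisiae, measured by optical density at 600 nm. Assay medium contained 2% galactose at pH 6.0; NS1-free yeast of the same strain were the positive control.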
Cycloheximide cs = counter-screen hit for Shiga toxin inhibitors, cycloheximide; 300,000 tested, 12% active; max response, %; cell reporter, cycloheximide protein synthesis inhibition counterscreen; AID 2314; in the data active = max response mostly above about 13%, no sharp cut-off; inactive = mostly below about 14%; also: read at 38.3 µM for the half of the compounds with a filed dose; 0% is about no effect
Pf growth 96h = inhibits malaria parasite growth, 96 h; P. falciparum luciferase reporter growth, 96 h; Potency, µM (doses to about 28.7 µM), for inactives: top-dose activity change, negative = inhibition, actives largely listed as inhibitors; 320,000 tested, 6.9% active; also: potency is read from the fitted curve at half-maximal effect; % is scaled to controls: 0 for no effect and ±100 for the full control effect
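Readout is luminescence from an integrated firefly luciferase in P. falciparum. Red cells, 2% hematocrit and 0.05% parasitemia final, were cultured with compound through two parasite generations (96 hours) at 37 C, 5% CO2.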
Pf growth 48h = inhibits P. falciparum growth in the first generation, 48 h. P. falciparum luciferase growth in erythrocytes, 48 h. AID 504832. Potency, µM (titrated, usually from 28.7 µM), without a hit: top-dose activity change, negative = inhibition, actives largely listed as inhibitors. 310,000 tested, 5.9% active; also: potency is read from the fitted curve at half-maximal effect; % is scaled to controls: 0 for no effect and ±100 for the full control effect
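A one-generation exposure of luciferase-tagged malaria parasites in RPMI 1640/Albumax erythrocyte culture, 37 C and 5% CO2. Inhibition is inferred from decreased luminescence after adding detection reagent.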
Shiga inhibitor = blocks Shiga toxin action in Vero cells; AID 2315; inhibition, % at 38.7 µM; 290,000 tested, 9.2% active; Vero cells, Shiga toxin protein synthesis inhibition reporter; in the data active = inhibition mostly above about 28%, no sharp cut-off; inactive = mostly below about 43%; also: 0% is about no effect
* = called active by the depositor; i = inactive; ? = inconclusive; · = not tested or not shown; + = active, no number; [ ] = dose if it differs, or a comment. Most compounds without a hit are left out; they make up all but 21% or so of the library. Unless noted, calls follow the shape of the dose curve; as a rule, active = well fitted inhibition curve with a large enough effect; inconclusive = small, poorly fitted or top-dose-only effect, or another doubt; inactive = no such curve, though single readings can be large or run the other way.

SMILES	NS1 function inh	Cycloheximide cs	Pf growth 96h	Pf growth 48h	Shiga inhibitor
CCCCCCCNC(=O)C1(CC2CC(c3ccc(Cl)cc3)=NO2)CCN(C(=O)CCCCCBr)CC1 (configuration not stated)	-31%	-2	12µM*	32%	11
CCC(=O)c1ccc(N2CCN(C(=O)c3ccccc3Br)CC2)c(F)c1	-2%	-2	-11%	-1%	-11
Cc1ccc(S(=O)(=O)N(C)/N=C/c2ccc(N(C)C)cc2)cc1	-11%	57*	62%	·	70*
COc1ccc(NC(=O)Cc2ccccc2)cn1	·	0	5.2µM*	33%	47
CCN(CCn1cccn1)C(=O)c1cccc(OC2CCN(S(C)(=O)=O)CC2)c1	10%	-1	10µM*	88%	-4
CSc1nnc(C)c(=O)n1COC(=O)COc1ccc(Cl)cc1Cl	·	-2	?	18%	10
Cn1cccc1C(=O)NCCc1ccccc1	-7%	23*	229%	180%	51*
CCOc1ccccc1OCC(=O)NC1CCCCC1	-55%	9	-13%	·	4
CCOc1ccc(C(=O)Nc2cccc(NC(=O)c3cccs3)c2)cc1[N+](=O)[O-]	8%	8	12µM*	-16%	-3
CC(C)NS(=O)(=O)c1ccc(NC(=O)C(C)Oc2ccc(C(=O)c3ccccc3)cc2)cc1 (configuration not stated)	?	-4	2.3µM*	?	-22
COc1cc(NC(=O)c2ccccc2Cl)c(OC)cc1NC(=O)CN1CCOCC1	-12%	8	-18%	-23%	14
NS(=O)(=O)c1ccc(NC(=S)NCc2ccco2)cc1	-2%	-1	-12%	8%	14
Cc1ccc(CCC(=O)Nc2ccc(N(C)C)cc2)o1	22%	31*	58%	34%	54*
Cc1ccc(NC(=O)C2CCCN2C(=O)OCc2ccccc2)c(C)c1 (configuration not stated)	-1%	-2	-1%	0%	28
O=C(Nc1ccccc1-c1nc2ccccc2s1)c1ccco1	-5%	39*	4%	1%	106*
COC(=O)c1c(-c2ccccc2)csc1NC1=NS(=O)(=O)c2ccccc21	19%	62*	100%	-8%	+
CC(C)(C)c1ccc(-c2nc(O)c(CC(=O)O)s2)cc1	-2%	12	84%	53%	33
Cc1c(/C=N\NC(=O)c2cccc(F)c2)cnn1C	1%	45*	7%	25%	92*
CC(C)c1ccc2c(c1)C(c1ccc(N3CCOCC3)cc1)=NNC(c1cccs1)=N2	26%	45*	?	?	54
CCC(C)(C)n1nnnc1C(c1ccccc1)N1CCN(Cc2ccccc2)CC1 (configuration not stated)	-3%	1	?	?	2
COc1ccc(CCNC(=O)[C@@H](NC(=O)c2ccccc2F)C(C)C)cc1OC	·	-2	-1%	?	-4
COc1ccccc1-n1c(-c2ccccc2)c[n+]2c1CCc1ccccc1-2	1%	1	?	?	-9
Cc1ccccc1NC(=O)CCNS(=O)(=O)c1cccc2nsnc12	25%	-2	15%	-22%	-11
CC1CCCCC1NCc1cccc([N+](=O)[O-])c1 (configuration not stated)	1%	12	25%	-3%	42*
O=C(CNC(=O)c1cccnc1)N=Nc1c(O)[nH]c2c(Br)cc(Br)cc12	15%	-3	22%	-2%	-8
SMILES	NS1 function inh	Cycloheximide cs	Pf growth 96h	Pf growth 48h	Shiga inhibitor
CCc1ccc(NC(=O)c2cc(C)nn2-c2ccccc2)cc1	-5%	13*	21%	-1%[0.00184 µM]	26
Cc1ccc(NC(=O)N2CCC(c3ccccc3)C2)cc1C (configuration not stated)	·	53*	39%[1.15 µM]	250%	101*
CCCCc1c(C)nc2cc(-c3ccco3)[nH]n2c1=O	0%	34*	?	?	79*
O=C(CNS(=O)(=O)c1ccc(Br)cc1)N1CCN(c2ccc(F)cc2)CC1	-3%	-1	13µM*	?	3
CCc1ccc(NC(=O)CSc2nc3ccccc3c(=O)n2CCCC(=O)NCCCN2CCOCC2)cc1	·	5	?	7.4µM*	-9
COc1ccc(C2=Nn3c(nnc3-c3cccc(OC)c3OC)SC2)cc1	·	-3	·	·	-8
Cc1ccc(C)c(NC(=S)/C(=C(\[O-])c2ccc(OC(F)F)cc2)[n+]2ccccc2)c1	·	10	?	?	-11
CCCc1nc2ccc(NC(=O)c3ccco3)cc2c(=O)n1Cc1ccc(Cl)cc1	15%	12	?	1.3µM*	41
Cn1cccc1CNC(=O)Nc1ccc(Cl)c(Cl)c1	-2%	37*	0%	176%	86
Cc1cc2ncc(-c3ccc(Cl)cc3)cn2n1	·	37*	i	i	93*
COc1ccc(-c2nc(CS(=O)(=O)CC(=O)NC3CCCCC3C)c(C)o2)cc1 (configuration not stated)	9%	-1	35%	7%	-1
O=C(NC1CCCCC1)C(c1ccccc1)N(Cc1ccc2c(c1)OCO2)C(=O)c1cnsn1 (configuration not stated)	5%	-3	-61%	9.3µM*	-4
Cc1cc2ncn(C(=O)N3CCCCC3)c2cc1C	-39%	13	13µM*	8%	36
CC(C)(C)c1ccc(C(=O)c2c[nH]c(C(=O)NCCCn3ccnc3)c2)cc1	10%	0	7.4µM*	12µM*	2
O=C1C(=O)N(c2ccc(O)cc2)C(c2ccccc2[N+](=O)[O-])/C1=C(\O)c1ccccc1 (configuration not stated)	1%	-2	12%	1%	18
Cc1ccc(/C=C2\SC(=S)N(CCCC(=O)Nc3ccccc3C(=O)O)C2=O)cc1	7%	1	?	18%	-9
CC(/C=C/c1ccccc1F)=N\NC(=O)c1cccc(F)c1	·	46*	-23%	2%	65*
CCOC(=O)c1c(NC(=O)COC(=O)c2ccncc2)sc(C)c1C	·	-2	22%	3%	-10
COc1cccc(CNC(=O)N2CCN(S(=O)(=O)c3ccc(C)cc3)CC2)c1	-10%	2	-19%	-3%	-5
C#CCOCCOCCOCCNc1nc(N2CCN(C(=O)CCCCCCCCCCNC(=O)[C@H](CCCCN)n3cc(C)nn3)CC2)nc(N2CCN(C(=O)CCCCCCCCCCNC(=O)[C@@H]([C@H](C)O)n3cc(C)nn3)CC2)n1	·	·	1.2µM*	2.1µM*	·
COCCn1c(C)cc(C(=O)CSc2n[nH]c(N)n2)c1C	3%	13*	22%	5%	-1
COc1cccc(-c2c(-c3cc(OC)cc(OC)c3)n(C)c3ccc(-c4cccc5[nH]ccc45)cc23)c1	·	·	?	1.9µM*	·
Cn1nnc2c[n+](CC(=O)c3ccc(Cl)cc3)cc(Br)c21	10%	-2	-2%	-4%	18
O=C(N/N=C1/CN2CCC1CC2)c1cccc(O)c1	7%	36*	0%	·	70*
O=C(NNC1=Nc2ccccc2SC1)c1ccccc1F	-1%	39*	?	?	72*
